Only some compounds are listed: those with a hit (about 4% of all), similar ones and a draw of the others.
D1 agonist – agonists of human D1 dopamine receptor; HEK293 T-REx D1 cells, calcium flux, agonist mode; activation, % at 2 µM; 1% of 360,000 active; AID 504660
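Agonism was scored from calcium flux recorded over 180 s (1 read/s) after pintool compound addition, following a 10-cycle baseline. Cells were inducible force-coupled HEK293 TREx D1, plated overnight at 30 C and loaded with no-wash calcium dye.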
D1 antagonist – antagonists of human D1 dopamine receptor; HEK293 TREx D1 cells, calcium flux, dopamine EC80; hits give low values; 3.2% of 360,000 active; P21728; activity change, negative = inhibition, % at 10 µM; in the data active = activity change below about -30%
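Tetracycline-induced HEK293 Trex D1 cells, force-coupled to calcium, dye-loaded; compounds added and read 180 s, then EC80 dopamine added and calcium flux tracked kinetically another 180 s.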
GRP78 ERSR act – inducers of ER stress response in human glioma cells; U87-MG GRP78 promoter luciferase reporter, 16 h; Potency, µM, usual class: activators; 0.02% of 420,000 active; AID 602332; active = well fitted activation curve with a large enough effect; note: series mostly up to about 76 µM; nearly all actives have a fitted effect of over 35% in size
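Stably transfected U87-MG human glioma cells carrying a GRP78-based luminescent sensor were seeded at 1000 cells/well, pin-dosed with compounds and incubated 16 h. Luciferase reagent was then added, and end-point luminescence was read after 10 min at room temperature.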
D1 potentiator – enhances dopamine response at the human D1 receptor | P21728 | HEK293 TREx D1 cells, calcium flux, dopamine EC20 potentiation | potentiation, % at 10 µM | 0.036% of 360,000 active | AID 504651; in the data active = potentiation above about 30%
TRHR ag – agonists of human TRH receptor; P34981; TRHR cells, calcium flux fluo-8, FDSS agonist mode; activation, % at 2 µM; 0.18% of 360,000 active; AID 493084
Target sequence (P34981 whole entry, looked up): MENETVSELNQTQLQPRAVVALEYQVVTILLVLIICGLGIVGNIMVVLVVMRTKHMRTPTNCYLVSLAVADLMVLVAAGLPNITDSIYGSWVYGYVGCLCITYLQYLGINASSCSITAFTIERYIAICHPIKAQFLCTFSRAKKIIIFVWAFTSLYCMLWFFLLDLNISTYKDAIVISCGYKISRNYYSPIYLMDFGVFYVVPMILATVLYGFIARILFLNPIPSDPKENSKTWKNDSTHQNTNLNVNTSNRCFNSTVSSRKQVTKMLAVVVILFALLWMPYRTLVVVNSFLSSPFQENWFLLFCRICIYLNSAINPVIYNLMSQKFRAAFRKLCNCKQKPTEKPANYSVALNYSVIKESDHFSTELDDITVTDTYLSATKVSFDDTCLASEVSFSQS
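TRHR-expressing cells loaded with fluo-8 calcium dye; 23 nL library compound pin-transferred, kinetic FDSS fluorescence (Ex 480/Em 530) recorded about 180 s for agonist-induced calcium release, before a 10 nM TRH EC20 addition for potentiator mode.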
TRHR enhancer – TRH receptor (human) allosteric enhancement. TRHR cells, fluo-8 calcium fluorescence, EC20 TRH enhancement. enhancement, % at 2 µM. 0.66% of 360,000 active. P34981; in the data active = enhancement above about 30%
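Enhancer read-out: after compound pinning and an initial kinetic agonist-mode read, an EC20 of TRH (10 nM final) was injected and fluo-8 calcium signal (Ex 480/Em 530) followed at 1 s/cycle for 100 cycles in TRHR-expressing cells.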
Numbers stand for hits; 0 = inactive; - = no result given. Cut-off read from the data, not from the text of the source, unless noted: active = activation above about 30%; inactive = the rest.

SMILES	D1 agonist	D1 antagonist	GRP78 ERSR act	D1 potentiator	TRHR ag	TRHR enhancer
CCOC(=O)N1CCC(Nc2c(NCCCN3CCN(C4CCCCC4)CC3)c(=O)c2=O)CC1	0	-43	0	0	0	0
Cc1ccc(-c2nc(S(=O)(=O)c3ccc(C)cc3)c(SCC(=O)Nc3ccc(F)cc3)o2)cc1	0	-61	0	0	0	0
CCNC(=S)Nc1ccc(Cl)c([N+](=O)[O-])c1	0	-39	0	0	0	0
S=C(Nc1ccc2nsnc2c1)NC1CCCCC1	46.1	0	0	0	0	0
COc1ccc(C(OCC(O)CNC(C)c2ccccc2)c2ccc(OC)cc2)cc1 (stereo unspecified)	0	0	0	0	0	0
O=C(CN(Cc1ccccc1)S(=O)(=O)c1cccc(C(F)(F)F)c1)NC1CCCCC1	0	-31	0	0	0	0
C=C1[C@H](C)CN[C@H]1CCO	-	-	0	-	-	-
Cc1cccc(N2CCN(S(=O)(=O)c3c(C)[nH]c(C)c3C(=O)N3CCCCC3)CC2)c1C	0	0	0	0	0	30
CCOC(=O)CC1C(=O)NCCN1c1nc2ccc(C)cn2c(=O)c1/C=C1\SC(=S)N(C(C)CC)C1=O (stereo unspecified)	584	-47	-	34	105	0
CC1=C(C(=O)N2CCCCC2)C2(CCC(C)CC2)OC1=O (stereo unspecified)	0	0	0	0	0	0
O=C(CC(C(=O)O)n1ccnc1)c1ccc(Cl)cc1 (stereo unspecified)	-	-	0	-	-	-
COc1ccccc1C(=O)Nc1ccc(C(=O)N2CCCCC2)cc1	0	0	0	0	0	0
Cc1ccc(C)c(NC(=O)Cn2c(=O)n(CCC(C)C)c(=O)c3cccnc32)c1	0	-43	0	0	0	0
CCN(CC)CCNC(=O)Cc1nn(CC)c(=O)c2ccccc12	0	0	0	0	0	0
COC(=O)c1cc(OC)c(OC)cc1NC(=O)Nc1cccc(C(C)=O)c1	0	0	0	0	0	0
CN(CC(=O)Nc1cccc(F)c1)C(=O)c1ccccc1CCc1ccccc1	0	0	0	0	0	0
Cc1cc(C)c(S(=O)(=O)N2CCCCC2CCNC(=O)C(=O)NCc2ccco2)c(C)c1 (stereo unspecified)	0	0	0	0	0	0
CO[C@H]1COC(=O)C/C=C\[C@H](C)[C@@H](NS(=O)(=O)c2ccc(C)cc2)COC(=O)C/C=C\[C@@H]1C	-	-	0	-	-	-
Cc1ccc(-c2cc(C3C4C=CCCC4(C)C(=O)N3Cc3ccccc3)ccc2F)cc1 (stereo unspecified)	-	-	0	-	-	-
CC(O)(COc1ccccc1)c1ccc2c(c1)CN(Cc1cccc3ncccc13)CCO2 (stereo unspecified)	-	-	0	-	-	-
O=C(O[C@H]1[C@H](Cc2ccccc2)NS(=O)(=O)[C@H]2C[C@@H]3C=C[C@]12O3)c1ccccc1Br	-	-	0	-	-	-
COc1ccc(CC(=O)OCC(=O)c2ccc(OC)cc2)cc1	0	0	0	0	0	0
CC1CCC/C(=N/Nc2ccc([N+](=O)[O-])cc2[N+](=O)[O-])C1 (stereo unspecified)	0	-32.1	0	0	0	0

Assay outcomes from PubChem BioAssay.
